Counter-ions that a name gives are not always drawn. ± gives the standard deviation of the averaged measurements.

One assay relates to iBMDM (immortalised mouse bone-marrow-derived macrophages), LPS-stimulated. The assay can be described thus: mitochondrial superoxide (MitoSOX fluorescence) fold increase over unstimulated control; higher = more LPS-induced mitochondrial ROS (less inhibition). Conditions: inhibitor concentration: 500 nM; LPS: 100 ng/ml; time after LPS: 1 h. The method in brief: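 Immortalised mouse bone-marrow-derived macrophages in black 96-well plates were kept in phenol-red-free 1% FCS/DMEM for 20 h, pretreated 30 min with kinase inhibitors (500 nM), loaded with 1 μM MitoSox for 10 min and then given LPS (100 ng/ml). Fluorescence at excitation/emission 510/580 nm was read on a ClarioStar plate reader every 60 min for 4 h, with wells in triplicate. Mitochondrial superoxide is given as fold induction over untreated macrophages, averaged across replicates.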
In turn, `Cc1cc(Nc2cc(N3CCN(C)CC3)nc(Sc3ccc(NC(=O)C4CC4)cc3)n2)n[nH]1` [VX-680 (Tozasertib, MK-0457)] came in with a mitochondrial superoxide of 1.55 ± 0.069.
Same read-out and setting: then `CC(C)n1nc(-c2ccc3oc(N)nc3c2)c2c(N)ncnc21`, with 1.34 ± 0.018.
The same measure, in the same setting: then `CC(C)(O)CC(=O)NCCn1ccc2ncnc(Nc3ccc(Oc4cccc(C(F)(F)F)c4)c(Cl)c3)c21`, with 1.14 ± 0.019; and `CCN(CCO)CCCOc1ccc2c(Nc3cc(CC(=O)Nc4cccc(F)c4)[nH]n3)ncnc2c1` [Barasertib (AZD1152-HQPA)], with 1.33 ± 0.093; and `CC(C)(C)c1cc(/C=C(\C#N)C(N)=S)cc(C(C)(C)C)c1O` [Tyrphostin AG 879], with 1.37 ± 0.06.
Same read-out and setting: in the case of `COc1cc2ncnc(Oc3cccc(NC(=O)Nc4cc(C(C)(C)C(F)(F)F)on4)c3)c2cc1OC` it was 1.36 ± 0.027.
Consider `CN1CCC(CNc2ccc3ncc(-c4cccc(OC(F)(F)F)c4)n3n2)CC1` [SGI-1776 free base], for which the mitochondrial superoxide was found to be 1.13 ± 0.048.
Same read-out and setting: in the case of `CCN(CC)CCCCNc1ncc2cc(-c3cc(OC)cc(OC)c3)c(NC(=O)NC(C)(C)C)nc2n1` it was 1.16 ± 0.036; in that of `COc1cc2c(Oc3ccc4[nH]c(C)cc4c3F)ncnc2cc1OCCCN1CCCC1` [Cediranib (AZD2171)], 1.65 ± 0.088.
Same read-out and setting: in the case of `Nc1ncnc2c1c(-c1cnc3[nH]ccc3c1)nn2C1CCCC1` it was 1.34 ± 0.077.
In turn, `COc1ccc2c(c1)c(C1=C(c3c[nH]c4ccccc34)C(=O)NC1=O)cn2CCCN(C)C` displayed a mitochondrial superoxide of 1.23 ± 0.056.
Same read-out and setting: then `COc1cc2nccc(Oc3ccc(NC(=O)C4(C(=O)Nc5ccc(F)cc5)CC4)cc3)c2cc1OC`, with 1.41 ± 0.041; and `C#Cc1cccc(Nc2ncnc3cc(OCCOC)c(OCCOC)cc23)c1` [Erlotinib HCl (OSI-744)], with 1.62 ± 0.033; and `Nc1ncnc2c1c(-c1cccc(OCc3ccccc3)c1)cn2C1CC(CN2CCCC2)C1` (centres undefined), with 1.44 ± 0.15.
Same read-out and setting: then `O=C(Nc1ccc(-c2ccnc(Nc3ccc(N4CCOCC4)cc3)n2)cc1)C1CCCN1` (centres undefined), with 1.21 ± 0.058; and `NC1(c2ccc(-c3nc4ccn5c(=O)[nH]nc5c4cc3-c3ccccc3)cc2)CCC1`, with 1.26 ± 0.036.
On the same count and under the same terms, then `CNC(=O)c1cc(COc2nnc(Nc3ccc(Cl)cc3)c3ccoc23)ccn1` [Telatinib], with 1.23 ± 0.036.
For the compound `Cc1csc(-c2nnc(Nc3ccc(Oc4ncccc4-c4ccnc(N)n4)cc3)c3ccccc23)c1`, the mitochondrial superoxide worked out at 1.35 ± 0.042.
Same read-out and setting: in the case of `Cc1ccc(S(=O)(=O)C=CC#N)cc1` it was 1.19 ± 0.044; in that of `CN1CCN(c2ccc3nc(-c4c(N)c5c(F)cccc5[nH]c4=O)[nH]c3c2)CC1` [Dovitinib (TKI-258, CHIR-258)], 1.62 ± 0.087.
Same read-out and setting: in the case of `CN(C)Cc1cccc(N=C(c2ccccc2)c2c(O)[nH]c3cc(C(=O)N(C)C)ccc23)c1` it was 1.11 ± 0.069; in that of `CC(C)(C)c1cc(NC(=O)Nc2ccc(-c3cn4c(n3)sc3cc(OCCN5CCOCC5)ccc34)cc2)no1` [Quizartinib (AC220)], 1.15 ± 0.027; in that of `COc1cc2c(Nc3ccc(NC(=O)c4ccccc4)cc3)ncnc2cc1OCCCN1CCOCC1`, 1.34 ± 0.06.
Same read-out and setting: in the case of `Cc1ccc(F)c(NC(=O)Nc2ccc(-c3cccc4[nH]nc(N)c34)cc2)c1` [Linifanib (ABT-869)] it was 1.66 ± 0.077; in that of `Cc1c(C(=O)N2CCOc3ccc(-c4ccc(N)nc4)cc3C2)ccc(S(C)(=O)=O)c1F`, 1.112 ± 0.0078.
Compound `COc1cccc2cc(-c3nc([C@H]4CC[C@H](C(=O)O)CC4)n4ncnc(N)c34)[nH]c12` displayed a mitochondrial superoxide of 1.3 ± 0.046.
On the same count and under the same terms, in the case of `CO[C@H]1C[C@@H]2CC[C@@H](C)[C@@](O)(O2)C(=O)C(=O)N2CCCC[C@H]2C(=O)O[C@H]([C@H](C)C[C@@H]2CC[C@@H](O)[C@H](OC)C2)CC(=O)[C@H](C)/C=C(\C)[C@@H](O)[C@@H](OC)C(=O)[C@H](C)C[C@H](C)/C=C/C=C/C=C/1C` [Rapamycin (Sirolimus)] it was 1.7 ± 0.07.
As for `CC(C)(C)Cn1c(N)nc2ccc(-c3[nH]c(C(C)(C)C)nc3-c3ccc(F)cc3)nc21`, the mitochondrial superoxide was 1.111 ± 0.0047.
Still for that read-out and setting: then `CC1(C)CNc2cc(NC(=O)c3cccnc3NCc3ccncc3)ccc21` [Motesanib Diphosphate (AMG-706)], with 1.55 ± 0.066.
On to `O=C(NCCCNc1nc(Nc2cccc(NC(=O)N3CCCC3)c2)ncc1I)c1cccs1`, for which the mitochondrial superoxide is 1.14 ± 0.041.
Still for that read-out and setting: then `O=c1cc(N2CCOCC2)oc2c(-c3cccc4c3sc3ccccc34)cccc12`, with 1.31 ± 0.028; and `C=CC(=O)Nc1cccc(Sc2nc(Nc3ccc(N4CCN(C)CC4)cc3)ncc2Cl)c1`, with 1.24 ± 0.09; and `O=C(Nc1cccc(Nc2ncc(Br)c(NCCc3cnc[nH]3)n2)c1)N1CCCC1`, with 1.13 ± 0.088.
In turn, `C[C@@H]1CN(CC(=O)Nc2ccc3c(c2)Cc2cccc(-c4cc(=O)cc(N5CCOCC5)o4)c2S3)C[C@H](C)O1` registered a mitochondrial superoxide of 1.2 ± 0.07.
On the same count and under the same terms, in the case of `Cc1c(NC(=O)OC[C@@H]2COCCN2)cn2ncnc(Nc3ccc4c(cnn4Cc4cccc(F)c4)c3)c12` it was 1.57 ± 0.034; in that of `CC(C)(C)c1nc(-c2cccc(NS(=O)(=O)c3c(F)cccc3F)c2F)c(-c2ccnc(N)n2)s1`, 1.25 ± 0.046; in that of `CCn1c(N)c(C(=O)NC)c(=O)c2ccc(C#CC(C)(O)COC)nc21` (centres undefined), 1.11 ± 0.027.

Still in this assay, the particulars now being: inhibitor concentration: 500 nM; LPS: 100 ng/ml; time after LPS: 2 h.
Turning to `Cc1cc(Nc2cc(N3CCN(C)CC3)nc(Sc3ccc(NC(=O)C4CC4)cc3)n2)n[nH]1` [VX-680 (Tozasertib, MK-0457)], the mitochondrial superoxide came out at 1.64 ± 0.051.
On the same count and under the same terms, in the case of `CC(C)n1nc(-c2ccc3oc(N)nc3c2)c2c(N)ncnc21` it was 1.57 ± 0.055; in that of `CC(C)(O)CC(=O)NCCn1ccc2ncnc(Nc3ccc(Oc4cccc(C(F)(F)F)c4)c(Cl)c3)c21`, 1.37 ± 0.12.
Consider `CCN(CCO)CCCOc1ccc2c(Nc3cc(CC(=O)Nc4cccc(F)c4)[nH]n3)ncnc2c1` [Barasertib (AZD1152-HQPA)], for which the mitochondrial superoxide came out at 1.39 ± 0.13.
On the same count and under the same terms, in the case of `CC(C)(C)c1cc(/C=C(\C#N)C(N)=S)cc(C(C)(C)C)c1O` [Tyrphostin AG 879] it was 1.42 ± 0.037.
Same read-out and setting: in the case of `COc1cc2ncnc(Oc3cccc(NC(=O)Nc4cc(C(C)(C)C(F)(F)F)on4)c3)c2cc1OC` it was 1.562 ± 0.0063; in that of `CN1CCC(CNc2ccc3ncc(-c4cccc(OC(F)(F)F)c4)n3n2)CC1` [SGI-1776 free base], 1.22 ± 0.052.
Same read-out and setting: in the case of `CCN(CC)CCCCNc1ncc2cc(-c3cc(OC)cc(OC)c3)c(NC(=O)NC(C)(C)C)nc2n1` it was 1.11 ± 0.048.
`COc1cc2c(Oc3ccc4[nH]c(C)cc4c3F)ncnc2cc1OCCCN1CCCC1` [Cediranib (AZD2171)] registered a mitochondrial superoxide of 1.65 ± 0.079.
Regarding `Nc1ncnc2c1c(-c1cnc3[nH]ccc3c1)nn2C1CCCC1`, the mitochondrial superoxide stood at 1.41 ± 0.079.
Same read-out and setting: in the case of `COc1ccc2c(c1)c(C1=C(c3c[nH]c4ccccc34)C(=O)NC1=O)cn2CCCN(C)C` it was 1.27 ± 0.043.
On the same count and under the same terms, in the case of `COc1cc2nccc(Oc3ccc(NC(=O)C4(C(=O)Nc5ccc(F)cc5)CC4)cc3)c2cc1OC` it was 1.43 ± 0.017.
On the same count and under the same terms, then `C#Cc1cccc(Nc2ncnc3cc(OCCOC)c(OCCOC)cc23)c1` [Erlotinib HCl (OSI-744)], with 1.66 ± 0.076; and `Nc1ncnc2c1c(-c1cccc(OCc3ccccc3)c1)cn2C1CC(CN2CCCC2)C1` (centres undefined), with 1.55 ± 0.18; and `O=C(Nc1ccc(-c2ccnc(Nc3ccc(N4CCOCC4)cc3)n2)cc1)C1CCCN1` (centres undefined), with 1.232 ± 0.011.
In the case of `NC1(c2ccc(-c3nc4ccn5c(=O)[nH]nc5c4cc3-c3ccccc3)cc2)CCC1`, the mitochondrial superoxide came to 1.34 ± 0.065.
Same read-out and setting: in the case of `CNC(=O)c1cc(COc2nnc(Nc3ccc(Cl)cc3)c3ccoc23)ccn1` [Telatinib] it was 1.33 ± 0.051; in that of `Cc1csc(-c2nnc(Nc3ccc(Oc4ncccc4-c4ccnc(N)n4)cc3)c3ccccc23)c1`, 1.5 ± 0.038; in that of `Cc1ccc(S(=O)(=O)C=CC#N)cc1`, 1.19 ± 0.073.
In turn, `CN1CCN(c2ccc3nc(-c4c(N)c5c(F)cccc5[nH]c4=O)[nH]c3c2)CC1` [Dovitinib (TKI-258, CHIR-258)] displayed a mitochondrial superoxide of 1.7 ± 0.026.
With `CN(C)Cc1cccc(N=C(c2ccccc2)c2c(O)[nH]c3cc(C(=O)N(C)C)ccc23)c1`, the mitochondrial superoxide worked out at 1.141 ± 0.011.
Still for that read-out and setting: in the case of `CC(C)(C)c1cc(NC(=O)Nc2ccc(-c3cn4c(n3)sc3cc(OCCN5CCOCC5)ccc34)cc2)no1` [Quizartinib (AC220)] it was 1.19 ± 0.047.
The same measure, in the same setting: in the case of `COc1cc2c(Nc3ccc(NC(=O)c4ccccc4)cc3)ncnc2cc1OCCCN1CCOCC1` it was 1.44 ± 0.069; in that of `Cc1ccc(F)c(NC(=O)Nc2ccc(-c3cccc4[nH]nc(N)c34)cc2)c1` [Linifanib (ABT-869)], 1.72 ± 0.074.
On the same count and under the same terms, then `Cc1c(C(=O)N2CCOc3ccc(-c4ccc(N)nc4)cc3C2)ccc(S(C)(=O)=O)c1F`, with 1.25 ± 0.064; and `COc1cccc2cc(-c3nc([C@H]4CC[C@H](C(=O)O)CC4)n4ncnc(N)c34)[nH]c12`, with 1.39 ± 0.018; and `CO[C@H]1C[C@@H]2CC[C@@H](C)[C@@](O)(O2)C(=O)C(=O)N2CCCC[C@H]2C(=O)O[C@H]([C@H](C)C[C@@H]2CC[C@@H](O)[C@H](OC)C2)CC(=O)[C@H](C)/C=C(\C)[C@@H](O)[C@@H](OC)C(=O)[C@H](C)C[C@H](C)/C=C/C=C/C=C/1C` [Rapamycin (Sirolimus)], with 1.7 ± 0.094.
`CC(C)(C)Cn1c(N)nc2ccc(-c3[nH]c(C(C)(C)C)nc3-c3ccc(F)cc3)nc21` showed a mitochondrial superoxide of 1.17 ± 0.032.
Still for that read-out and setting: in the case of `CC1(C)CNc2cc(NC(=O)c3cccnc3NCc3ccncc3)ccc21` [Motesanib Diphosphate (AMG-706)] it was 1.63 ± 0.12.
Same read-out and setting: in the case of `O=C(NCCCNc1nc(Nc2cccc(NC(=O)N3CCCC3)c2)ncc1I)c1cccs1` it was 1.18 ± 0.036.
`O=c1cc(N2CCOCC2)oc2c(-c3cccc4c3sc3ccccc34)cccc12` showed a mitochondrial superoxide of 1.4 ± 0.037.
Same read-out and setting: then `C=CC(=O)Nc1cccc(Sc2nc(Nc3ccc(N4CCN(C)CC4)cc3)ncc2Cl)c1`, with 1.26 ± 0.035; and `O=C(Nc1cccc(Nc2ncc(Br)c(NCCc3cnc[nH]3)n2)c1)N1CCCC1`, with 1.11 ± 0.043; and `C[C@@H]1CN(CC(=O)Nc2ccc3c(c2)Cc2cccc(-c4cc(=O)cc(N5CCOCC5)o4)c2S3)C[C@H](C)O1`, with 1.31 ± 0.059.
The same measure, in the same setting: in the case of `Cc1c(NC(=O)OC[C@@H]2COCCN2)cn2ncnc(Nc3ccc4c(cnn4Cc4cccc(F)c4)c3)c12` it was 1.74 ± 0.077; in that of `CC(C)(C)c1nc(-c2cccc(NS(=O)(=O)c3c(F)cccc3F)c2F)c(-c2ccnc(N)n2)s1`, 1.43 ± 0.054.
Still for that read-out and setting: then `CCn1c(N)c(C(=O)NC)c(=O)c2ccc(C#CC(C)(O)COC)nc21` (centres undefined), with 1.22 ± 0.042.

The record behind these values is the supplement of paper PMC7393113.
